Laboratory results: PubChem BioAssay (NCATS)
Inconclusive results are not listed. Entries that show only a call come without a potency. Calls of active or inactive are those of the source. Calls follow the shape of the dose curve; as a rule, active = well fitted inhibition curve with a large enough effect; inconclusive = small, poorly fitted or top-dose-only effect; inactive = flat fitted curve, though single readings scatter.

Target: Voltage-gated inwardly rectifying potassium channel KCNH2 (Homo sapiens) (UniProt Q12809)
Sequence (Q12809 whole entry, looked up): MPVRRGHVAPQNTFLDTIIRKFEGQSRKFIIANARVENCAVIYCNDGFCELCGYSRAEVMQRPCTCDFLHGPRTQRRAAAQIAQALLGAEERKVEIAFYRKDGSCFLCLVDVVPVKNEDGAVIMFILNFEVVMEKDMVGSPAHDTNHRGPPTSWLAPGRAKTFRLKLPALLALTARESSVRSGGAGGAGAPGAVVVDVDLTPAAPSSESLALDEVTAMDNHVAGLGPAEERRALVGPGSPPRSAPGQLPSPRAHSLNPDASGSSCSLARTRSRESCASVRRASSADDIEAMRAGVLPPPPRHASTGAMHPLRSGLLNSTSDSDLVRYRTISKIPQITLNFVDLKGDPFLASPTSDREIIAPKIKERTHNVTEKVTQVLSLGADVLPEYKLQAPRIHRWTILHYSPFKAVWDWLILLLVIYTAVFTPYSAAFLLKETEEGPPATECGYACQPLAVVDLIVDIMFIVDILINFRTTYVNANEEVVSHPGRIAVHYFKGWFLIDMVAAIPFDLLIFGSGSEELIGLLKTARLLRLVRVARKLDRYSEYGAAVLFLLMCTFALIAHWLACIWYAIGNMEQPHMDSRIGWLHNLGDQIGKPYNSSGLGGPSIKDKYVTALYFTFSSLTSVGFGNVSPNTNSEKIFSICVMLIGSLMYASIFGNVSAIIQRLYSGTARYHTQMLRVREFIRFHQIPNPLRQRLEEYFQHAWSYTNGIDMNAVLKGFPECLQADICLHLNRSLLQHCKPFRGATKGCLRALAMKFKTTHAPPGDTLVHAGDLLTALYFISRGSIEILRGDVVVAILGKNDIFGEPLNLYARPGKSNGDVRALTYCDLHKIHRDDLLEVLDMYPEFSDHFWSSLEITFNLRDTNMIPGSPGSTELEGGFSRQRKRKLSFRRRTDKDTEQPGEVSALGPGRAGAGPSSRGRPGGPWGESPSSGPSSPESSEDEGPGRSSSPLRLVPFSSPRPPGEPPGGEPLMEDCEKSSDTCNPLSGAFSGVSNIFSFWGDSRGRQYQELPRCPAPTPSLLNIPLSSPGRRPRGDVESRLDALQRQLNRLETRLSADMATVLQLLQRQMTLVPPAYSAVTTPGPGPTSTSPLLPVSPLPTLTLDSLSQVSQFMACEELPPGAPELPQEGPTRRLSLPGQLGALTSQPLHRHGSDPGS
Test: qHTS Assay for Small Molecule Inhibitors of the Human hERG Channel Activity (AID 588834);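 also: lower thallium flux fluorescence means stronger hERG block; nearly all actives have a fitted effect of over 50% in size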
Conditions: U2OS BacMam hERG, FluxOR thallium flux fluorescence; series mostly up to 46.1 µM
Outline: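 Kinetic FDSS fluorescence; U2OS + hERG BacMam (~100 virus particles/cell); FluxOR Tl+ flux; ~10 min cpd; AC50 (Hill).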
Potency is read from the fitted curve at half-maximal effect.

SMILES	Potency
CC1(C)O[C@@H]2[C@@H](CO[C@@]3(COS(N)(=O)=O)OC(C)(C)O[C@@H]23)O1	inactive
CC(=O)OCC(=O)[C@@]12OC(C)(C)O[C@@H]1C[C@H]1[C@@H]3C[C@H](F)C4=CC(=O)C=C[C@]4(C)[C@@]3(F)[C@@H](O)C[C@@]12C	inactive
N[C@@H](CCC(=O)N[C@@H](CS)C(=O)NCC(=O)O)C(=O)O	inactive
Cc1cc(N)c2cc(NC(=O)Nc3ccc4nc(C)cc(N)c4c3)ccc2n1	inactive
C[C@]12CCC(=O)C=C1[C@@H]1C[C@@H]1[C@H]1[C@@H]3[C@@H]4C[C@@H]4[C@@]4(CCC(=O)O4)[C@@]3(C)CC[C@@H]12	inactive
C=C1C[C@H]2[C@@H]3C=C(C)C4=CC(=O)CC[C@]4(C)[C@H]3CC[C@]2(C)[C@@]1(OC(C)=O)C(C)=O	inactive
CCN(CCCCOC(=O)c1ccc(OC)c(OC)c1)C(C)Cc1ccc(OC)cc1 (centres undefined)	2.24 µM (active)
NC[C@H]1O[C@H](O[C@H]2[C@H](O[C@@H]3O[C@H](CO)[C@@H](O)[C@H]3O)C(O)[C@H](N)C[C@@H]2N)[C@H](N)[C@@H](O)[C@@H]1O (some centres undefined)	inactive
CC(=O)OCC(=O)[C@@]12N=C(C)O[C@@H]1C[C@H]1[C@@H]3CCC4=CC(=O)C=C[C@]4(C)[C@H]3[C@@H](O)C[C@@]12C	inactive
CCOC(=O)[C@H](CCc1ccccc1)N[C@@H](C)C(=O)N1Cc2ccccc2C[C@H]1C(=O)O	inactive
CC1(C)O[C@@H]2C[C@H]3[C@@H]4CCC5=CC(=O)CC[C@]5(C)[C@@]4(F)[C@@H](O)C[C@]3(C)[C@]2(C(=O)CCl)O1	inactive
OC[C@@H](O)[C@@H](O[C@@H]1O[C@H](CO)[C@H](O)[C@H](O)[C@H]1O)[C@H](O)[C@@H](O)CO	inactive
C[C@]12C=CC(=O)C=C1CC[C@@H]1[C@@H]2[C@@H](O)C[C@@]2(C)[C@H]1CC[C@]2(O)C(=O)CO	inactive
CC(=O)OCC(=O)[C@@]1(O)[C@H](C)C[C@H]2[C@@H]3CCC4=CC(=O)C=C[C@]4(C)[C@@]3(F)[C@@H](O)C[C@@]21C	inactive
CC(=O)[C@H]1CC[C@H]2[C@@H]3C[C@H](C)C4=CC(=O)CC[C@]4(C)[C@H]3[C@@H](O)C[C@]12C	inactive
CCCC(=O)Nc1ccc(OCC(O)CNC(C)C)c(C(C)=O)c1 (centres undefined)	inactive
O=C(OCC(O)CO)c1ccccc1Nc1ccnc2cc(Cl)ccc12 (centres undefined)	inactive
CC1(C)O[C@@H]2C[C@H]3[C@@H]4C[C@H](F)C5=CC(=O)C=C[C@]5(C)[C@H]4[C@@H](O)C[C@]3(C)[C@]2(C(=O)CO)O1	inactive
CN(C/C=C/c1ccccc1)Cc1cccc2ccccc12	10 µM (active)
NC(=O)c1cc[n+](CC2=C(C(=O)[O-])N3C(=O)[C@@H](NC(=O)Cc4cccs4)[C@H]3SC2)cc1	inactive

SMILES	Potency
CC[C@@H](CO)NCCN[C@@H](CC)CO	inactive
O=C1OC2(c3ccc(O)cc3Oc3cc(O)ccc32)c2ccccc21	0.631 µM (active)
O=c1[nH]c(=O)n([C@H]2C[C@H](O)[C@@H](CO)O2)cc1C(F)(F)F	inactive
C[C@]12CC[C@H]3[C@@H](CCC4=CC(=O)CC[C@@]43C)[C@@H]1CC[C@@H]2C(=O)CO	inactive
CCCCCCCCCCCCCCCC[N+](C)(C)CCN(Cc1ccc(OC)cc1)c1ncccn1	1.41 µM (active)
C[C@@H]1C[C@H]2[C@@H]3C[C@H](F)C4=CC(=O)C(Cl)=C[C@]4(C)[C@@]3(F)[C@@H](O)C[C@]2(C)[C@@]1(O)C(=O)CO	inactive
COc1cc2c(cc1OC)[C@@H]1CC(=O)[C@@H](CC(C)C)CN1CC2	inactive
CC(Cc1ccccc1)(NC(=O)CN)c1ccccc1 (centres undefined)	inactive
C#C[C@]1(O)CC[C@H]2[C@@H]3CCC4=CC(=O)CC[C@@H]4[C@H]3CC[C@@]21C	inactive
CC1(C)O[C@@H]2C[C@H]3[C@@H]4C[C@H](F)C5=CC(=O)CC[C@]5(C)[C@H]4[C@@H](O)C[C@]3(C)[C@]2(C(=O)CO)O1	inactive
CN1CCCC(CC2c3ccccc3Sc3ccccc32)C1 (centres undefined)	4.47 µM (active)
CC1=C(C(=O)O)N2C(=O)[C@@H](NC(=O)[C@H](N)c3ccc(O)cc3)[C@H]2SC1	inactive
CCCSS/C(CCO)=C(\C)N(C=O)Cc1cnc(C)nc1N	11.2 µM (active)
C/C=C/c1ccc(OC)cc1	inactive
CN(C)CC/C=C1/c2ccccc2COc2ccc(CC(=O)O)cc21	inactive
COc1cc(/C=C/C(=O)O[C@H]2CC[C@]34C[C@]35CC[C@]3(C)[C@@H]([C@H](C)CCC=C(C)C)CC[C@@]3(C)[C@@H]5CC[C@H]4C2(C)C)ccc1O	inactive
CCCCCCCCCCOCC(O)CN (centres undefined)	25.1 µM (active)
CCCCC(=O)O[C@]1(C(=O)CO)CC[C@H]2[C@@H]3CCC4=CC(=O)CC[C@]4(C)[C@H]3[C@@H](O)C[C@@]21C	inactive
Nc1nc2ncc(CNc3ccc(C(=O)N[C@@H](CCC(=O)O)C(=O)O)cc3)nc2c(=O)[nH]1	inactive
